Rows were chosen to be rich in hits. Some 7.5% of all compounds tested hit in one or more screens of this group.
KinaseGlo FLuc: blocks Kinase-Glo luciferase, a counter-screen artifact | Q27757 | Kinase-Glo luciferase, ATP luminescence, 8 min | Potency, µM (top dose mostly 38.3 µM), inactives show at the highest dose activity change, negative = inhibition, usual class: inhibitors | 0.28% of 200,000 active; also: % is scaled to controls: 0 for no effect and ±100 for the full control effect; nearly all actives have a fitted effect of over 60% in size
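Luminescence was the read-out, taken after 8-minute incubation at ambient temperature. Luciferase turned over luciferin with 10 uM ATP in imidazole pH 7.2 buffer containing KCl, MgCl2, Tween 20 and BSA.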
SMN2 splice enh: SMN2 splice variant enhancement; Potency, µM (titrated, usually from 46.1 µM), without a hit: at the highest dose activity change, positive = activation, actives largely listed as activators; HEK293 SMN2-luciferase splicing reporter, luminescence, 30-36 h; 2.8% of 210,000 active; also: % of control where 0% means no effect; nearly all actives have a fitted effect of over 55% in size
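HEK293 cells carry an SMN2 […]–luciferase reporter in which exon 7 inclusion puts luciferase in frame. Cells were plated 10-12 h before compound addition, then incubated 30-36 h at 37C. ONE-Glo luminescence was read; sodium butyrate at 4.5 mM final served as control.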
NPC1 promoter act: NPC1 promoter activation; Huh7 NPC1 promoter luciferase reporter, 24 h; AID 485313; 2.4% of 320,000 active; Potency, µM (top dose mostly 9.22 µM), inactives show at the highest dose activation, hits mostly activators; also: % of control where 0% means no effect; nearly all actives have a fitted effect of over 60% in size
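Compounds in DMSO were transferred onto Huh7 NPC1-luciferase reporter cells pre-incubated 2 h; after 24 h at 37 °C, Amplite reagent was dispensed and luminescence recorded 10 min later.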
ELG1 genotox: genotoxicity induction in ELG1-luciferase HEK293T cells; HEK293T ELG1-luciferase reporter, luminescence, 16 h; Potency, µM (series often up to 46 µM), inactives show at the highest dose activity change, positive = activation, hits mostly activators; 1.3% of 330,000 active; also: % of control where 0% means no effect; nearly all actives have a fitted effect of over 60% in size
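DMSO vehicle served as control against compound-treated ELG1-luciferase HEK293T cells; exposure lasted 16 hr at 37 °C and 5% CO2, followed by ONE-Glo luminescence detection after 30 min.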
FLuc counter: firefly luciferase modulation, counter-screen for miR-21 project | P08659 | purified FLuc, Km substrates, luminescence inhibition | Potency, µM (highest dose often 57.5 µM), for inactives: top-dose activity change, negative = inhibition, most hits filed as inhibitors | 6.9% of 360,000 active | AID 588342;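 also: plate controls were vehicle for no effect and reference inhibitor for full effect; nearly all actives have a fitted effect of over 55% in size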
Target sequence (P08659 whole entry, looked up): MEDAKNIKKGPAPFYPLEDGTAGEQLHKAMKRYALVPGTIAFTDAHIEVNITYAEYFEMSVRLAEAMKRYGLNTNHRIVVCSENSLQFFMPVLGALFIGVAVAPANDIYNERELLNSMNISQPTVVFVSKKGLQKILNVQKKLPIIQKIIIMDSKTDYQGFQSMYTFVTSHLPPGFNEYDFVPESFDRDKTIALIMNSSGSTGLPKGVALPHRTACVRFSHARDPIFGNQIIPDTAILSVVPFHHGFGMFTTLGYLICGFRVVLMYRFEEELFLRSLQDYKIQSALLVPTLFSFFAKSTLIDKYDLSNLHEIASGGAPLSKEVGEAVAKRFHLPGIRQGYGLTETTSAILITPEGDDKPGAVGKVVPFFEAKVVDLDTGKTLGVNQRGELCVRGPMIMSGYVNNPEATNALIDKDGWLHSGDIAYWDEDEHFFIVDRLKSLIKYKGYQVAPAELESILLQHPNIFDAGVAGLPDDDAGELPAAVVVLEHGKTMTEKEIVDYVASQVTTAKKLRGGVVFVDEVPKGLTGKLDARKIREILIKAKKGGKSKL
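Purified P. pyralis luciferase (10nM final) with 10uM D-luciferin and 10uM ATP (Km levels) in 50mM Tris acetate pH 7.5, 10mM Mg acetate, 0.01% Tween-20, 0.05% BSA; qHTS 6-point titration, ~60 µM downward; luminescence read.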
Rab9 prom act: activators of Rab9 promoter. Potency, µM (top dose mostly 9.22 µM), for inactives: top-dose activation, negative = inhibition, usual class: activators. Huh7 Rab9 promoter-luciferase reporter, luminescence, 24 h. 2.8% of 320,000 active. AID 485297; also: % of control where 0% means no effect; nearly all actives have a fitted effect of over 60% in size
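Luminescence from Amplite-detected luciferase (10 minutes, ambient) reports Rab9 promoter activation. Before that, stable Rab9-luciferase Huh7 cells (1500/well, reduced-serum OP-MEM I plus 10% FBS) were exposed to compound for 24 hours at 37C.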
* = called active by the depositor; ? = inconclusive; / = no result shown; [ ] = remark or other dose. Calls follow the shape of the dose curve; as a rule, active = well fitted curve in the direction sought with a large enough effect; inconclusive = small, poorly fitted or top-dose-only effect, or another doubt; inactive = no such curve, though single readings can be large; an effect the other way counts as inactive or inconclusive. Potency is read from the fitted curve at half-maximal effect.

SMILES | KinaseGlo FLuc | SMN2 splice enh | NPC1 promoter act | ELG1 genotox | FLuc counter | Rab9 prom act
O=C(CC1(O)C(=O)Nc2ccccc21)c1ccccc1O (stereo unspecified) | 5% | 11% | -4% | 2% | -1% | 10%
O=C(NNC(=O)C1CC=CCC1)c1ccccc1Cl (stereo unspecified) | / | / | 25% | 11% | -11% | 29%
Cc1cc(=O)[nH]c(N/N=C/c2c(F)c(F)c(F)c(F)c2F)n1 | / | / | 2% | 3% | 4% | -6%
Cc1cc(Cl)ccc1OCC(=O)Nc1cccc(S(=O)(=O)NC2=NCCCCC2)c1 | / | / | 8% | -5% | 13µM* | 1%
Oc1ccc(/C=N/NC(=S)N2CCOCC2)cc1 | ? | -46% | 26% | 9% | 7.6µM* | 28%
Cc1ccc(OCC(=O)Nc2sc3c(c2C#N)CCC3)cc1 | -3% | 5% | ? | ? | 4.8µM* | ?
Cc1ccc(C(=O)NN=CC(=O)c2ccccc2)c(C)c1 | / | / | / | 2.3µM* | / | /
Cc1c(-c2ccccc2)[n+](=O)c2c(n1[O-])CCCC2 | / | / | 1% | 2% | 5% | -1%
COc1ccc(C(=O)NCCOc2ccccc2Cl)c(OC)c1OC | / | / | 4.5µM* | 15µM* | 15µM* | 3.2µM*
O=C(NN1C(=O)/C(=C/c2cccs2)SC1=S)c1ccccc1 | 3% | -6% | -2% | -1% | 0% | -4%
COc1ccc2nc(SCC(=O)O)nc(C)c2c1 | -1% | 36% | 10% | 15% | -22% | 9%
COc1cccc2c1C(=O)O/C2=C/c1ccc2c(c1)OCO2 | ? | ? | ? | ? | 0.11µM* | ?
COc1ccc(NC(=O)c2cc(C)cc(C)c2)cc1S(=O)(=O)N1CCCCC1 | / | / | -7% | 4% | -2% | -2%
COc1ccccc1Nc1ncc2c(n1)CCN(CC(C)C)C2 | / | / | / | / | 21µM* | /
O=C(Nc1cccc(NC(=O)c2cccs2)c1)c1ccc(Br)cc1 | / | / | -9% | -7% | ? | 3%
C=CCn1c(SCC(=O)NNC(=S)Nc2ccccc2)nnc1-c1ccccc1 | / | / | -6% | 4% | -1% | -1%
CC(=O)Nc1nc(-c2ccc(Cl)cc2)ns1 | 2% | ? | ? | 17% | 11µM* | 4µM*
Cc1cc(NC(=O)Nc2cc(Cl)sc2Cl)no1 | / | / | 13% | 3% | ? | 1%
CCC1CCCCN1C(=O)CSc1nnc(-c2ccc(Cl)cc2)o1 (stereo unspecified) | 1% | -45% | 1% | -5% | -15% | 1%
CC(=O)N(C)/C=C1\Sc2ccccc2C1=O | -6% | -4% | -3% | 5% | ? | -4%
COc1cccc(C2N=C(c3ccccc3C)NO2)c1OC (stereo unspecified) | / | / | 19% | ? | 9.5µM* | 12%
CCCCCCN1C=CC(=C2C(=O)c3ccccc3C2=O)C=C1 | 8.9µM* | / | ? | 0.18µM* | 0.21µM* | 0.11µM*
CC(C)CC1(C(=O)NCC2CC2)C=CCN1C(=O)c1ccccc1 (stereo unspecified) | -18% | 13µM* | / | / | / | /
N#CC(C#N)=C(N)Nc1cccc(Cl)c1 | / | / | 0% | 1% | 6% | -2%
O=C(O)c1ccc(-c2nc3ccccc3s2)o1 | / | / | ? | 12% | 6µM* | ?
SMILES | KinaseGlo FLuc | SMN2 splice enh | NPC1 promoter act | ELG1 genotox | FLuc counter | Rab9 prom act
O=c1[nH]c(SCc2nc3c(cnn3-c3ccccc3)c(=O)[nH]2)nc2ccccc12 | -1% | 18µM* | ? | 8% | ? | 2µM*
Cc1ccn2c(C(=O)CSc3ccc(Cl)cc3)c(C)nc2c1 | 1% | -31% | -2% | -6% | -2% | -3%
Cc1ccc(S(=O)(=O)c2c(O)cc(C)c(NS(=O)(=O)c3ccc(Cl)cc3)c2C)cc1 | / | -36% | / | / | ? | /
O=C(NCCc1ccc(Cl)cc1)c1cc(-c2ccc(Cl)cc2)n[nH]1 | / | / | / | / | 1% | /
Cc1c(Cl)cccc1NC(=O)CN1C(=O)c2ccccc2Sc2ncccc21 | / | / | / | / | -7% | /
COc1ccc(/C=C(\C#N)C(=O)c2cccn2C)cc1 | / | / | 0% | 1% | 1.5µM* | -2%
Cc1ccc(C(=O)/C=C/c2ccccc2[N+](=O)[O-])cc1 | -4% | 21% | 20% | ? | 8.5µM* | ?
CC(=O)Nc1cccc(-c2nc3ccccc3s2)c1 | -3% | 13µM* | ? | ? | 9.5µM* | 2.2µM*
COc1ccc(-c2csc(C)n2)cc1 | -5% | -5% | 12% | 20% | 19µM* | 11%
Fc1ccc(Cc2cn3cc(-c4ccc(F)cc4)nc3s2)cc1 | / | 3.2µM* | / | / | 0.3µM* | /
O=C(Nc1cccc(-c2nc3ncccc3o2)c1)c1ccccc1 | 1% | -31% | 0% | -5% | ? | 2%
Cc1ccc(C(=O)Nc2ccccc2C(=O)NC(C(=O)O)C(C)C)cc1 (stereo unspecified) | 0% | 13µM* | ? | ? | 11µM* | ?
COc1ccc(NC(=O)CSc2nnnn2-c2ccc(OC)cc2)cc1 | -4% | -3% | 8% | 2% | 0% | -2%
CN(C)c1ccc(/C=C/c2ccncc2)cc1 | -3% | ? | ? | 16µM* | ? | ?
CC(C)c1ccc(/C=C/C(=O)n2nnc3ccccc32)cc1 | -2% | -10% | / | / | 1.7µM* | /
O=c1c(Br)c(Br)cnn1-c1ccccc1 | -4% | -104% | -41% | -19% | 5% | -51%
Cc1ccc(-c2nn(C)c(=O)c3ccccc23)cc1S(=O)(=O)N1CCOCC1 | 0% | ? | -4% | ? | 0% | -1%
Cc1c(C(=O)OCc2ccc(F)cc2)sc2nc3n(c(=O)c12)CCC3 | / | / | 4% | 7% | 15µM* | 26%
Cc1ccccc1Nc1c(-c2cccnc2)nc2ccc(Cl)cn12 | / | 10% | / | / | 4% | /
Cc1ccccc1N=C1NN=C(c2ccccc2F)CS1 | -1% | 11µM* | ? | 18% | 21µM* | ?
O=C(Cn1cnc2ccccc2c1=O)OCC(=O)c1ccc2c(c1)OCCO2 | 2% | -5% | 0% | 0% | 21µM* | -8%
COc1ccc(/C=C/C(=O)Oc2cc(O)cc(O)c2)cc1 | / | / | -3% | -1% | 15µM* | -1%[1.84 µM]
Cc1cnc(C(=O)Nc2ccc(F)c(F)c2)cn1 | -16% | 13µM* | ? | 16µM* | ? | 2.5µM*
Cn1c(-c2ccccc2)cnc1SCC(=O)N1CCCc2ccccc21 | 1% | -14%[1.84 µM] | 3% | 1% | ? | 2%
Cc1ccc(-n2ncc(C(=O)NCCc3c[nH]c4ccccc34)c2C2CCN(C(=O)OC(C)(C)C)CC2)cc1C | / | -1% | / | / | -6% | /

Screens from PubChem BioAssay.
